Screens as filed in PubChem.
The list is not random: actives were taken first. Their share in the collection is about 2.8%.
POLI inh – qHTS for Inhibitors of Polymerase Iota | DNA polymerase iota (Homo sapiens), Q9UNA4 | Pol iota fluorescent replication assay, 10 min | Potency, µM (series often up to 115 µM), for inactives: at the highest dose activity, negative = inhibition, actives largely listed as inhibitors | 390,000 compounds, 1% hits | AID 588590, 2011; further: potency means the concentration at half of the fitted maximal effect
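Pol iota at 10 nM preincubated 15 min with compounds at room temperature; reaction started with fluorescent substrate, 50 nM final. Fluorescence read kinetically at 0 and 10 min; buffer-only wells as negative control.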
PI5P4K alpha inh – qHTS for Inhibitors of phosphatidylinositol 5-phosphate 4-kinase (PI5P4K) | PI5P4Kalpha enzyme, ADP-Glo luminescence, 60 min; stronger effect = lower value | max response, % | 330,000 compounds, 1.2% hits; active means max response of -50% or lower; inconclusive means between -30% and -50%; inactive means -30% or higher; further: value at the top dose of about 77 µM; on the % scale 0 is the no-effect control and ±100 the full control effect
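Reactions run in 0.038 M HEPES pH 7.4, 0.28 mM EGTA, 0.1% CHAPS and 5% DMSO, with PI5P4Kalpha, substrate, compound and 5 microM ATP final, one hour at room temperature. Readout is ADP-Glo luminescence.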
FEN1 inhibitor – qHTS Assay for the Inhibitors of Human Flap endonuclease 1 (FEN1). P39748. Recombinant FEN1 flap cleavage, fluorescence, 15 min. Potency, µM (highest dose often 114 µM), without a hit: at the top dose activity change, negative = inhibition, most hits filed as inhibitors. 390,000 compounds, 0.35% hits. AID 588795, 2011; further: potency means the concentration at half of the fitted maximal effect; on the % scale 0 is the no-effect control and ±100 the full control effect; nearly all actives have a fitted effect of over 65% in size
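Reaction started by adding substrate (50 nM final) to 10 nM enzyme after 15 min room-temperature compound preincubation. Reads at 0 and 15 min, with data normalized and fitted to a four-parameter Hill equation.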
Pol eta inh-1 – qHTS for Inhibitors of Polymerase Eta | AID 588591, 2011 | recombinant Pol eta, fluorescent DNA replication assay | 390,000 compounds, 1.2% hits | Potency, µM (highest dose often 114 µM), for inactives: top-dose activity change, negative = inhibition, most hits filed as inhibitors; further: potency means the concentration at half of the fitted maximal effect; on the % scale 0 is the no-effect control and ±100 the full control effect
Target sequence (Q9Y253 whole entry, looked up): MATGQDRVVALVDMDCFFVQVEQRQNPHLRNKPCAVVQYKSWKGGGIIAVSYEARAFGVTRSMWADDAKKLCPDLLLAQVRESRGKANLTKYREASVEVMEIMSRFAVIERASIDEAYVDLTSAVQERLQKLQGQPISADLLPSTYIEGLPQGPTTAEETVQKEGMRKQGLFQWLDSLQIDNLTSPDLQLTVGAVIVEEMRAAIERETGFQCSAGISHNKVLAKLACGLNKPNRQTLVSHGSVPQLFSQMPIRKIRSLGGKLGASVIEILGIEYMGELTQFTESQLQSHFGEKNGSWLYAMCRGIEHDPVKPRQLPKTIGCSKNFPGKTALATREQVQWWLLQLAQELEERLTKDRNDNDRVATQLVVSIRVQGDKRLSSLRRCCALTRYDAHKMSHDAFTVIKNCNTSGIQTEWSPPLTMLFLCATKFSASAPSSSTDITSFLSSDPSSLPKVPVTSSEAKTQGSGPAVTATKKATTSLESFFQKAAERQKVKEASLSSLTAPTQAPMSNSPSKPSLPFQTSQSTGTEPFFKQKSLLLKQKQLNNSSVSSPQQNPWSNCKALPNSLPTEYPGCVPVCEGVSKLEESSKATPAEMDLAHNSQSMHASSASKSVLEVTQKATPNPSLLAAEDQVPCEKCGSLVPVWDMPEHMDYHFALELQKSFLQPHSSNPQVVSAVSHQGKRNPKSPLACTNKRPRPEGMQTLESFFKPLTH
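Pol eta (10 nM) was preincubated with compounds for 15 min at room temperature, after which fluorescent replication substrate (50 nM final) was added to start the reaction. Fluorescence was read kinetically at 0 and 10 min.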
Pol kappa inh-1 – qHTS for Inhibitors of Polymerase Kappa; DNA polymerase kappa (Homo sapiens), Q9UBT6; purified Pol kappa, fluorescent DNA synthesis assay, 10 min; Potency, µM (top dose mostly 107 µM), inactives show at the highest dose activity, negative = inhibition, usual class: inhibitors; 400,000 compounds, 0.53% hits; AID 588579, 2011; further: potency means the concentration at half of the fitted maximal effect; on the % scale 0 is the no-effect control and ±100 the full control effect
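Inhibition of 10 nM Pol kappa is measured by a fluorescent read-out at 0 and 10 min following addition of 50 nM substrate (final), with a 15-min room-temperature compound preincubation.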
Pol beta inh – qHTS Assay for Inhibitors of DNA Polymerase Beta; P06746; Pol beta primer extension/strand displacement, fluorescence kinetic; Potency, µM (highest dose often 114 µM), without a hit: top-dose activity change, negative = inhibition, usual class: inhibitors; 340,000 compounds, 1.3% hits; AID 485314, 2010; further: potency means the concentration at half of the fitted maximal effect; on the % scale 0 is the no-effect control and ±100 the full control effect
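10 nM enzyme + cpd, 15 min RT; start with substrate 50 nM final; read 0 min and after 10 min RT. Corrected, normalized data; 4-parameter Hill curve fit.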
GALK inh confirm – Confirmation Assay for Inhibitors of Human Galactokinase (GALK). shares compounds with Pol eta inh-1. 150 compounds, 70% hits. Potency, µM (top dose mostly 115 µM), inactives show at the top dose activity, negative = inhibition, hits mostly inhibitors. purified GALK, Kinase-Glo ATP depletion luminescence
Redox cycling – Confirmatory Assay for Inhibitors of Human Galactokinase (GALK): Phenol-HRP redox assay counterscreen; Phenol red-HRP H2O2 redox cycling, absorbance 600 nm; shares compounds with Pol eta inh-1; Potency, µM (doses to about 115 µM), inactives show top-dose activity change, negative = H2O2 signal, hits mostly inhibitors; AID 2035, 2009; 150 compounds, 40% hits
HEK293 tox – Secondary Assay for Inhibitors of Human Galactokinase (GALK): HEK-293 Cell Viability Assay; 170 compounds, 10% hits; HEK-293 viability, ATP luminescence (CellTiter-Glo), 24/48 h; Potency, µM (top dose mostly 46.1 µM), without a hit: at the highest dose activity change, negative = cytotoxicity, actives largely listed as inhibitors; shares compounds with Pol eta inh-1; further: potency means the concentration at half of the fitted maximal effect; on the % scale 0 is the no-effect control and ±100 the full control effect
Pol kappa inh-2 – qHTS for Inhibitors of Polymerase Kappa: Confirmatory Assay for Cherry-picked Compounds; shares compounds with Pol eta inh-1; purified Pol-kappa, fluorescent strand-displacement substrate; Potency, µM, most hits filed as inhibitors; 920 compounds, 76% hits; AID 720501, 2013; further: potency means the concentration at half of the fitted maximal effect
Pol eta inh-2 – qHTS for Inhibitors of Polymerase Eta: Confirmatory Assay for Cherry-picked Compounds; Pol eta primer extension, TAMRA/BHQ fluorescence, 10 min; AID 720502, 2013; 2,600 compounds, 64% hits; shares compounds with Pol eta inh-1; Potency, µM, usual class: inhibitors; further: potency means the concentration at half of the fitted maximal effect
Active calls of the source: *; ? = inconclusive; / = not tested or not shown; [ ] = dose if it differs, or a comment. Unless noted, the call rests on the fitted dose curve; in most records, active means well fitted curve in the direction sought with a large enough effect; inconclusive means small, poorly fitted or top-dose-only effect, or another doubt; inactive means no such curve, though single readings can be large; an effect the other way counts as inactive or inconclusive.

SMILES | POLI inh | PI5P4K alpha inh | FEN1 inhibitor | Pol eta inh-1 | Pol kappa inh-1 | Pol beta inh | Pol eta inh-2 | others
CN(C)c1ccc(NC(=O)CSCc2nc3c(nnn3Cc3ccc(F)cc3)c(=O)[nH]2)cc1 | 28µM* | / | -1% | 50µM* | ? | 28µM* | ?
O=C1CCCC2=C1C1(CCCC1)N=C(Nc1nc3ccccc3o1)N2 | / | / | / | / | / | 1% | / | HEK293 tox=-1%
CN(Cc1ccccc1)C(=O)COC(=O)CCC(=O)c1ccc(Cl)cc1 | 8% | -4 | -4% | -2% | -10% | / | /
Cc1cc(OCC(=O)N(Cc2sccc2C)C2CCS(=O)(=O)C2)ccc1Cl (stereo unspecified) | 21% | / | 4% | / | 20% | 15% | /
CCOC(=O)Cc1csc(SCn2nnc3ccccc3c2=O)n1 | -4% | 3 | -4% | -7% | 6% | -17% | /
CCn1c(=N)c(S(=O)(=O)c2ccc(Cl)cc2)cc2c(=O)n3ccccc3nc21 | / | / | / | / | / | -1% | /
Cc1ccc(C)c(S(=O)(=O)/N=C2\C=C(NS(=O)(=O)c3ccccc3)C(=O)c3ccccc32)c1 | ? | -18 | ? | ? | -3% | -7% | ?
O=c1c2ccccc2sc2ccccc12 | 116% | 7 | -2% | 9% | -6% | / | /
O=C(NC1CCCCC1)c1ccc2c(c1)N(Cc1ccccc1Cl)C(=O)c1ccccc1S2 | -23% | / | 1% | -10% | -23%[60.1 µM] | 8% | /
COc1ccc(N/N=C(/C#N)S(=O)(=O)c2nsc(C)c2C#N)cc1 | 6% | -20 | -7% | 0% | -12% | -2% | / | GALK inh confirm=?;Redox cycling=8%;HEK293 tox=11%
CC(=O)NCCNc1ccnc(-c2ccccc2C(F)(F)F)n1 | / | / | / | / | 1%[60.1 µM] | / | /
O=[N+]([O-])c1ccccc1/C=N/n1c(-c2cccnc2)n[nH]c1=S | 18% | -3 | -5% | -8% | -13% | 3% | /
O=[N+]([O-])c1ccc(Cl)c2c1C1C=CCC1C(c1ccccn1)N2 (stereo unspecified) | ? | -16 | -10% | 50µM* | ? | 35µM* | ?
O=C(N/N=C/c1coc2ccccc2c1=O)c1cc(Br)c(O)c(Br)c1 | -7% | -70* | 6% | ? | -12% | -13% | ?
CCOC(=O)c1cc2c(=O)n3cccc(C)c3nc2n(Cc2ccco2)c1=NC(=O)c1cccnc1 | ? | -30 | -21% | 20µM* | ? | 35µM* | ?
N#CC1=C(N)Oc2n[nH]c(-c3cccnc3)c2C1c1ccc([N+](=O)[O-])o1 (stereo unspecified) | ? | -59* | -21% | 28µM* | ? | -2% | 67*
COc1cc(NC(=O)c2ccc3c(SCC(=O)O)c4c(nc3c2)CCC4)cc(OC)c1OC | ? | 2 | 2% | 18µM* | ? | -4% | 54*
CCCC[C@@H]1C[C@H]1[C@@H](NC(=O)c1ccccc1)c1ccccc1C(F)(F)F | 7% | 6 | -18% | -9% | -4% | -4% | /
O=C(CCC1N=C2c3ccccc3N=C(SCC(=O)NCc3ccco3)N2C1=O)NCc1ccco1 (stereo unspecified) | 13µM* | -17 | 0% | ? | ? | 32µM* | ?
COc1cccc(OC)c1OC(=O)C1CC(=O)N(c2ccc3c(c2)OCCO3)C1 (stereo unspecified) | 25µM* | ? | 0% | 28µM* | ? | / | ?
COc1cccc(OCC(=O)NCCS(=O)(=O)N2CCN(c3ccccc3F)CC2)c1 | 13% | / | -11% | -15% | -11%[60.1 µM] | 26% | /
Cc1cc(O)c(CN(C)C)c2c1C(=O)/C(=C/c1ccco1)O2 | ? | -23 | ? | 11µM* | -94% | -7% | 54* | Pol kappa inh-2=34*
CCc1nc2c(OCc3cccc(OC)c3)cccn2c1N(C)C(=O)c1ccccc1F | / | -1 | / | / | / | / | /
O=C(O)CCCN1C(=O)/C(=C\C(Cl)=C\c2ccccc2)SC1=S | ? | -19 | ? | 10µM* | ? | ? | 24* | Pol kappa inh-2=38*
COc1ccc(S(=O)(=O)N2CCC(N3CCN(Cc4ccccc4)C(=O)C3=O)CC2)cc1 | -28% | / | -3% | -24% | 4% | 7% | /
Cc1ccc(S(=O)(=O)CCC(=O)OCC(=O)Nc2sccc2C#N)cc1 | / | -60* | / | 28µM* | / | / | ?
O=C(O)c1cccc(S(=O)(=O)N2CCC(n3nnc4cc(C(F)(F)F)ccc43)CC2)c1 | 61% | 2 | -19% | 3% | -14% | 46% | / | GALK inh confirm=?;Redox cycling=-25%;HEK293 tox=2%
O=C(O)c1cc([N+](=O)[O-])cc2c1C=Cc1ccccc1O2 | ? | -9 | 13% | 28µM* | ? | 56µM* | / | Pol kappa inh-2=?
CCN(CC(=O)Nc1ccccc1C(F)(F)F)C(=O)CCc1nc2sc3c(c2c(=O)[nH]1)CCCC3 | 28µM* | ? | -10% | 16µM* | ? | / | ?
Cc1cccc(C(=O)N=c2c(C#N)cc3c(=O)n4cccc(C)c4nc3n2Cc2ccco2)c1 | 8.9µM* | -93* | -15% | 4.5µM* | 28µM* | 20µM* | 43*
